Measured values from the supplement of paper PMC8285479.
Where a name gives a salt, the structure may show the parent alone. ± gives the standard deviation of the averaged measurements. In all, about 1,900 compounds were measured (“normalised cell viability (NPI; 0 = phenylarsine oxide control, 1 = DMSO control)”: median about 1, lowest 2% from about 0.039 on). The list comes from a sample in which the lowest values are over-represented; it also holds similar structures and randomly drawn compounds.

Tested on: NCI-H1944
Assay: normalised cell viability (NPI; 0 = phenylarsine oxide control, 1 = DMSO control) (fraction of DMSO control); NCI-H1944 is a non-small cell lung cancer line; higher = more viable cells (less compound toxicity)
Conditions: 6 days
[1] = glucocorticoid arm: hydrocortisone 2.75 uM co-treatment, compound 1 µM
[2] = glucocorticoid arm: hydrocortisone 2.75 uM co-treatment, compound 5 µM
[3] = glucocorticoid arm: hydrocortisone 2.75 uM pre-treated 2 days and continued, compound 1 µM
[4] = glucocorticoid arm: hydrocortisone 2.75 uM pre-treated 2 days and continued, compound 5 µM
[5] = glucocorticoid arm: vehicle, compound 1 µM
[6] = glucocorticoid arm: vehicle, compound 5 µM
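Further: CTB read-out in 384-well plates, triplicate wells, NPI normalised per plate against 1 µM phenylarsine oxide (0) and 0.1% DMSO (1) controls.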

## CC(=O)O[C@H]1C(=O)[C@@]2(C)[C@H]([C@H](OC(=O)c3ccccc3)[C@]3(O)C[C@H](OC(=O)[C@H](O)[C@@H](NC(=O)c4ccccc4)c4ccccc4)C(C)=C1C3(C)C)[C@]1(OC(C)=O)CO[C@@H]1C[C@@H]2O [Paclitaxel; Taxol]
[1]
  normalised cell viability: 0.131 ± 0.0057
[2]
  normalised cell viability: 1.03 ± 0.01
[3]
  normalised cell viability: 0.466 ± 0.032
[4]
  normalised cell viability: 1.02 ± 0.011
[5]
  normalised cell viability: 0.0302 ± 0.0049
[6]
  normalised cell viability: 1.01 ± 0.01

## CC(=O)O[C@@]12CO[C@@H]1C[C@H](O)[C@@]1(C)C(=O)[C@H](O)C3=C(C)[C@@H](OC(=O)[C@H](O)[C@@H](NC(=O)OC(C)(C)C)c4ccccc4)C[C@@](O)([C@@H](OC(=O)c4ccccc4)[C@H]21)C3(C)C [Docetaxel]
[1]
  normalised cell viability: 0.159 ± 0.0035
[2]
  normalised cell viability: 0.163 ± 0.0095
[3]
  normalised cell viability: 0.462 ± 0.023
[4]
  normalised cell viability: 0.518 ± 0.015
[5]
  normalised cell viability: 0.049 ± 0.0034
[6]
  normalised cell viability: 0.0428 ± 0.0097

## CO[C@H]1C(=O)[C@]2(C)[C@@H](OC)C[C@H]3OC[C@@]3(OC(C)=O)[C@H]2[C@H](OC(=O)c2ccccc2)[C@]2(O)C[C@H](OC(=O)[C@H](O)[C@@H](NC(=O)OC(C)(C)C)c3ccccc3)C(C)=C1C2(C)C [Cabazitaxel]
[1]
  normalised cell viability: 0.191 ± 0.012
[2]
  normalised cell viability: 1.05 ± 0.021
[3]
  normalised cell viability: 0.468 ± 0.0065
[4]
  normalised cell viability: 1.05 ± 0.015
[5]
  normalised cell viability: 0.0505 ± 0.01
[6]
  normalised cell viability: 1.007 ± 0.0058

## CC(=O)O[C@H]1C(=O)[C@@]2(C)[C@H]([C@H](OC(=O)c3ccccc3)[C@]3(O)C[C@H](OC(=O)[C@H](O)[C@@H](NC(=O)c4ccccc4)c4ccccc4)C(C)=C1C3(C)C)[C@]1(OC(C)=O)CO[C@@H]1C[C@@H]2O [Taxol]
[1]
  normalised cell viability: 0.122 ± 0.012
[2]
  normalised cell viability: 0.117 ± 0.015
[3]
  normalised cell viability: 0.8513 ± 0.0064
[4]
  normalised cell viability: 0.802 ± 0.051
[5]
  normalised cell viability: 0.0515 ± 0.0084
[6]
  normalised cell viability: 0.0382 ± 0.0051

## COC(=O)C1=C(C)NC(C)=C([N+](=O)[O-])C1c1ccccc1C(F)(F)F (racemic)
[1]
  normalised cell viability: 0.99 ± 0.0072
[2]
  normalised cell viability: 0.942 ± 0.02
[3]
  normalised cell viability: 0.9753 ± 0.0031
[4]
  normalised cell viability: 0.9355 ± 0.00071
[5]
  normalised cell viability: 0.962 ± 0.01
[6]
  normalised cell viability: 0.947 ± 0.011

## CC[C@]1(O)C[C@@H]2CN(CCc3c([nH]c4ccccc34)[C@@](C(=O)OC)(c3cc4c(cc3OC)N(C)[C@H]3[C@@](O)(C(=O)OC)[C@H](OC(C)=O)[C@]5(CC)C=CCN6CC[C@]43[C@@H]65)C2)C1 [Vinblastine sulfate salt]
[1]
  normalised cell viability: 0.361 ± 0.02
[2]
  normalised cell viability: 0.337 ± 0.021
[3]
  normalised cell viability: 0.795 ± 0.17
[4]
  normalised cell viability: 0.94 ± 0.023
[5]
  normalised cell viability: 0.0757 ± 0.0017
[6]
  normalised cell viability: 0.0495 ± 0.005

## CCC1=C[C@@H]2CN(C1)Cc1c([nH]c3ccccc13)[C@@](C(=O)OC)(c1cc3c(cc1OC)N(C)[C@H]1[C@@](O)(C(=O)OC)[C@H](OC(C)=O)[C@]4(CC)C=CCN5CC[C@]31[C@@H]54)C2 [Vinorelbine tartrate]
[1]
  normalised cell viability: 0.327 ± 0.0017
[2]
  normalised cell viability: 0.35 ± 0.02
[3]
  normalised cell viability: 0.629 ± 0.017
[4]
  normalised cell viability: 0.683 ± 0.036
[5]
  normalised cell viability: 0.0577 ± 0.0028
[6]
  normalised cell viability: 0.0356 ± 0.0026

## CC[C@]1(O)C[C@@H]2CN(CCc3c([nH]c4ccccc34)[C@@](C(=O)OC)(c3cc4c(cc3OC)N(C)[C@H]3[C@@](O)(C(=O)OC)[C@H](OC(C)=O)[C@]5(CC)C=CCN6CC[C@]43[C@@H]65)C2)C1 [Vinblastine sulfate salt; Vinblastine sulfate]
[1]
  normalised cell viability: 0.354 ± 0.019
[2]
  normalised cell viability: 1.023 ± 0.0058
[3]
  normalised cell viability: 0.621 ± 0.029
[4]
  normalised cell viability: 1.03 ± 0.027
[5]
  normalised cell viability: 0.0439 ± 0.00099
[6]
  normalised cell viability: 1.017 ± 0.0058

## C=CCN1CCc2c(cc(O)c(O)c2Br)[C@@H](c2ccccc2)C1 [R(+)-6-Bromo-APB hydrobromide]
[1]
  normalised cell viability: 0.986 ± 0.017
[2]
  normalised cell viability: 1.01
[3]
  normalised cell viability: 0.989 ± 0.0095
[4]
  normalised cell viability: 1 ± 0.011
[5]
  normalised cell viability: 0.976 ± 0.011
[6]
  normalised cell viability: 0.9827 ± 0.0035

## Cc1cc(C)c(/C=C2\C(=O)Nc3ccccc32)[nH]1
[1]
  normalised cell viability: 1.06 ± 0.01
[2]
  normalised cell viability: 1.09 ± 0.015
[3]
  normalised cell viability: 1.07 ± 0.044
[4]
  normalised cell viability: 1.12 ± 0.017
[5]
  normalised cell viability: 1.03
[6]
  normalised cell viability: 1.03 ± 0.011

## COc1c/c(=C2\C=c3ccccc3=N2)[nH]/c1=C\c1[nH]c(C)cc1C [Obatoclax mesylate (GX15-070)]
[1]
  normalised cell viability: 0.972 ± 0.014
[2]
  normalised cell viability: 0.42 ± 0.019
[3]
  normalised cell viability: 1 ± 0.0087
[4]
  normalised cell viability: 1.03 ± 0.015
[5]
  normalised cell viability: 0.564 ± 0.07
[6]
  normalised cell viability: 0.0292 ± 0.0041

## Cc1cc(C)c(/C=C2\C(=O)Nc3ccccc32)[nH]1 [Semaxanib (SU5416)]
[1]
  normalised cell viability: 1.09 ± 0.011
[2]
  normalised cell viability: 1.15 ± 0.046
[3]
  normalised cell viability: 1.09 ± 0.011
[4]
  normalised cell viability: 1.11 ± 0.017
[5]
  normalised cell viability: 1.023 ± 0.0058
[6]
  normalised cell viability: 1.027 ± 0.0058

## O=C(O)CCC(NC(=O)c1ccccc1C(=O)O)C(=O)O [Phthalamoyl-L-glutamic acid trisodium]
[1]
  normalised cell viability: 0.9933 ± 0.0031
[2]
  normalised cell viability: 1.06 ± 0.021
[3]
  normalised cell viability: 0.869 ± 0.23
[4]
  normalised cell viability: 1.03 ± 0.025
[5]
  normalised cell viability: 0.997 ± 0.0052
[6]
  normalised cell viability: 1.006 ± 0.0063

## CC(NC(=O)Cc1cc(F)cc(F)c1)C(=O)NC1C(=O)N(C)c2ccccc2-c2ccccc21 (stereo unspecified)
[1]
  normalised cell viability: 0.977 ± 0.0072
[2]
  normalised cell viability: 0.998 ± 0.0035
[3]
  normalised cell viability: 0.983 ± 0.015
[4]
  normalised cell viability: 0.999 ± 0.019
[5]
  normalised cell viability: 0.9847 ± 0.0057
[6]
  normalised cell viability: 0.9813 ± 0.007

## COc1cc(=O)n(C)c2c(OCC(O)C(C)(C)O)cccc12 (stereo unspecified) [Foliosidine]
[1]
  normalised cell viability: 1.005 ± 0.0081
[2]
  normalised cell viability: 0.99 ± 0.01
[3]
  normalised cell viability: 0.9877 ± 0.0067
[4]
  normalised cell viability: 0.981 ± 0.012
[5]
  normalised cell viability: 0.998 ± 0.011
[6]
  normalised cell viability: 0.9963 ± 0.0021

## O=C(CCCCCCC(=O)Nc1ccccc1)NO [Vorinostat; SAHA]
[1]
  normalised cell viability: 0.928 ± 0.018
[2]
  normalised cell viability: 1.04 ± 0.04
[3]
  normalised cell viability: 0.95 ± 0.0036
[4]
  normalised cell viability: 1.02
[5]
  normalised cell viability: 0.995 ± 0.015
[6]
  normalised cell viability: 0.9983 ± 0.0029

## O=C(CCCCCCC(=O)Nc1ccccc1)NO
[1]
  normalised cell viability: 0.959 ± 0.016
[2]
  normalised cell viability: 0.569 ± 0.04
[3]
  normalised cell viability: 0.978 ± 0.013
[4]
  normalised cell viability: 0.912 ± 0.015
[5]
  normalised cell viability: 0.969 ± 0.011
[6]
  normalised cell viability: 0.075 ± 0.0018

## CC(C)(C)OC(=O)Nc1ccc(-c2cc(C(=O)NCCCCCCC(=O)NO)no2)cc1
[1]
  normalised cell viability: 0.9572 ± 0.0081
[2]
  normalised cell viability: 0.244 ± 0.23
[3]
  normalised cell viability: 0.991 ± 0.025
[4]
  normalised cell viability: 0.677 ± 0.31
[5]
  normalised cell viability: 0.806 ± 0.15
[6]
  normalised cell viability: 0.0189 ± 0.02

## O=C(CCCCCCC(=O)Nc1ccccc1)NO [Vorinostat (SAHA, MK0683)]
[1]
  normalised cell viability: 0.94 ± 0.017
[2]
  normalised cell viability: 0.585 ± 0.025
[3]
  normalised cell viability: 0.959 ± 0.0017
[4]
  normalised cell viability: 0.955 ± 0.048
[5]
  normalised cell viability: 1.003 ± 0.0058
[6]
  normalised cell viability: 0.0617 ± 0.0036

## N=C(N)NCCC[C@H](N)C(=O)O [L-Arginine]
[1]
  normalised cell viability: 1 ± 0.018
[2]
  normalised cell viability: 0.997 ± 0.0027
[3]
  normalised cell viability: 0.994 ± 0.0066
[4]
  normalised cell viability: 1 ± 0.011
[5]
  normalised cell viability: 0.986 ± 0.0085
[6]
  normalised cell viability: 1.001 ± 0.0081

## CC1(C)CNc2cc(NC(=O)c3cccnc3NCc3ccncc3)ccc21 [Motesanib Diphosphate]
[1]
  normalised cell viability: 1.02 ± 0.011
[2]
  normalised cell viability: 1 ± 0.031
[3]
  normalised cell viability: 1 ± 0.012
[4]
  normalised cell viability: 0.992 ± 0.026
[5]
  normalised cell viability: 1.001 ± 0.0076
[6]
  normalised cell viability: 1.002 ± 0.0076

## O=C1NC(=O)C(=Cc2ccc(-c3ccc(F)cc3)o2)S1 (stereo in doubt)
[1]
  normalised cell viability: 1 ± 0.018
[2]
  normalised cell viability: 1 ± 0.014
[3]
  normalised cell viability: 0.996 ± 0.013
[4]
  normalised cell viability: 1.01
[5]
  normalised cell viability: 0.991 ± 0.0027
[6]
  normalised cell viability: 0.9913 ± 0.0083

## O=c1[nH]c(=O)n([C@H]2C[C@H](O)[C@@H](CO)O2)cc1/C=C/Br [(E)-5-(2-Bromovinyl)-2'-deoxyuridine]
[1]
  normalised cell viability: 1.013 ± 0.0058
[2]
  normalised cell viability: 1.01 ± 0.01
[3]
  normalised cell viability: 1.003 ± 0.0061
[4]
  normalised cell viability: 1.015 ± 0.0071
[5]
  normalised cell viability: 0.9783 ± 0.0055
[6]
  normalised cell viability: 0.9897 ± 0.0049

## CCC[C@H](NC(=O)/C(C#N)=C/c1cccc(Br)n1)c1ccccc1
[1]
  normalised cell viability: 1.017 ± 0.0058
[2]
  normalised cell viability: 0.726 ± 0.1
[3]
  normalised cell viability: 1.02 ± 0.01
[4]
  normalised cell viability: 1.09 ± 0.025
[5]
  normalised cell viability: 0.996 ± 0.0046
[6]
  normalised cell viability: 0.339 ± 0.026

## C[C@H](NC(=O)/C(C#N)=C/c1cccc(Br)n1)c1ccccc1
[1]
  normalised cell viability: 1.01 ± 0.012
[2]
  normalised cell viability: 1.06 ± 0.032
[3]
  normalised cell viability: 1.02 ± 0.017
[4]
  normalised cell viability: 1.048 ± 0.0075
[5]
  normalised cell viability: 0.9985 ± 0.0098
[6]
  normalised cell viability: 0.0147 ± 0.011

## C[C@@H](NC(=O)/C(C#N)=C/c1ccc(O)c(O)c1)c1ccccc1 [Tyrphostin AG 527]
[1]
  normalised cell viability: 1.013 ± 0.0058
[2]
  normalised cell viability: 0.9963 ± 0.0038
[3]
  normalised cell viability: 0.879 ± 0.22
[4]
  normalised cell viability: 0.999 ± 0.011
[5]
  normalised cell viability: 1.003 ± 0.0058
[6]
  normalised cell viability: 1.003 ± 0.0061
